G6PDH CS: counter-screen for G6PDH assay hits: L. mesenteroides G6PDH inhibition | 200,000 compounds, 0.12% hits | inhibition, % at 5 µM | Purified L. mesenteroides G6PDH, diaphorase/resazurin coupled fluorescence, 45 min; in the data active means inhibition above about 50%
PfM18AAP inh: PfM18AAP enzyme inhibition. 290,000 compounds, 1.2% hits. inhibition, % at 7.35 µM. recombinant PfM18AAP, H-Glu-NHMec fluorogenic cleavage;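 active means inhibition above the campaign mean inhibition over all tested compounds plus 3 SD, cut at about 28% in these data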;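 further: 0% = plate median of test compound wells and 100% = 2 mM ZnCl2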
PHOSPHO1 inh: PHOSPHO1 (human) inhibition; 290,000 compounds, 1.1% hits; inhibition, % at 13.3 µM; recombinant PHOSPHO1, absorbance phosphatase assay; in the data active means inhibition above about 60%
Target sequence (Q8TCT1 whole entry, looked up): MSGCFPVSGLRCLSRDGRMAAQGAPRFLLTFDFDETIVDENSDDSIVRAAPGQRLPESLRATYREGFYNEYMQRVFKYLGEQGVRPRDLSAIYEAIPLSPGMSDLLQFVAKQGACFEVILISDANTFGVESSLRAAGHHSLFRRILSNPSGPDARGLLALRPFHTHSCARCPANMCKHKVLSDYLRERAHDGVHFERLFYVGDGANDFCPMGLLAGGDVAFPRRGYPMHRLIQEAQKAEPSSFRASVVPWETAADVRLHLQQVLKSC
HDAC3 inhib: blocks human histone deacetylase 3. O15379. inhibition, % at 8.3 µM. 320,000 compounds, 0.15% hits. AID 2718. recombinant HDAC3, fluorogenic peptide/trypsin coupled, fluorescence; in the data active means inhibition above about 26%, passing the limit was not always enough
p97 ATPase inh: inhibitors of human p97 ATPase; 220,000 compounds, 0.42% hits; recombinant p97 ATPase, Kinase-Glo ATP luminescence, 3 h; inhibition, % at 8 µM; in the data active means inhibition above about 15%;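 further: 0% = DMSO vehicle and 100% = wells lacking enzyme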
UBC9 SUMO inh: inhibitors of human SUMOylation (UBC9); inhibition, % at 35 µM; HTRF SUMOylation assay, SAE1/SAE2 + UBC9, in vitro; P63279; 290,000 compounds, 0.36% hits; in the data active means inhibition above about 50%, passing the limit was not always enough
Target sequence (P63279 whole entry, looked up): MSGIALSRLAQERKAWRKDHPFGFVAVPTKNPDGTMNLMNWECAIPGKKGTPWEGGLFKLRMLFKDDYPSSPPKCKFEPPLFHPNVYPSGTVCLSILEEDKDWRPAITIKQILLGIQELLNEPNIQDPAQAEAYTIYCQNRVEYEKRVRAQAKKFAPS
An asterisk follows results filed as active; ? = inconclusive; / = no result shown. Rows were chosen to be rich in hits. Some 2.5% of all compounds tested hit in one or more screens of this group.

SMILES	G6PDH CS	PfM18AAP inh	PHOSPHO1 inh	HDAC3 inhib	p97 ATPase inh	UBC9 SUMO inh
COc1cc(NC(=O)C2CCC(CNS(=O)(=O)c3csc(C(N)=O)c3)CC2)cc(OC)c1 (configuration not stated)	/	2	18	6	/	-17
COc1cc(C(=O)CSc2nnc(-c3ccc(O)cc3)n2CC2CCCO2)ccc1NC(C)=O (configuration not stated)	0	4	79*	2	0	5
CCC(=O)N1c2ccc(S(=O)(=O)CCC(=O)N3CCN(c4ccccc4F)CC3)cc2CC1C (configuration not stated)	/	3	15	-5	/	-1
COc1ccc(Cl)cc1NC(=O)COC(C)=O	4	-11	36	7	5	9
O=C(c1sc2ccccc2c1Cl)N1CCN(CCc2ccccn2)CC1	/	-4	12	10	/	-14
CCOC(=O)c1c(NC(=O)CSc2n[nH]c(-c3ccco3)n2)sc(C)c1C	-24	31*	21	-1	2	-28
CCC/C=N/Nc1nc2ccccc2s1	24	35*	28	4	4	0
COc1ccc(N(CC(=O)NCCSCc2ccc(Cl)cc2)S(C)(=O)=O)cc1Cl	/	1	4	12	/	-1
COc1cccc(-n2c(COc3ccc(C)cc3)nnc2SCC(=O)O)c1	8	3	74*	/	3	-2
COc1cc(CNc2ccccc2SC)ccc1O	10	8	72*	-3	1	5
COC(=O)c1cccc(-n2sc3ccccc3c2=O)c1	/	/	/	67*	/	/
COCCN1Cc2cc3cc(C)ccc3nc2SC1=Nc1cccc(OC)c1	7	-2	-5	8	-2	21
COc1ccc(CCNc2nc(-c3sc(C)nc3C)cs2)cc1OC	0	7	80*	3	-5	-2
Cc1cc(/C=N/n2cnnc2)c(C)n1-c1cccc(Cl)c1	2	29*	-16	7	3	21
Cc1ccc(N(C(=O)c2snc(C(N)=O)c2N)C(C(=O)NC2CCCC2)c2ccncc2)cc1 (configuration not stated)	/	-1	23	12	/	6
Cc1cc(N2CCCC2)ccc1/C=C1\NC(=S)N(C)C1=O	22	21	-119	0	2	19
CCNC(=O)C(=O)Nc1cc2c3c(c1)CCC(=O)N3CCC2	/	0	65*	-1	/	2
O=C(NC1CCS(=O)(=O)C1)/C(=C/c1ccc(Cl)cc1)NC(=O)c1ccccc1 (configuration not stated)	-2	1	181*	3	-3	-7
Cc1ccc2c(c1)-n1c(nc3cc(Cl)ccc3c1=O)C(CC(C)C)NC2=O (configuration not stated)	/	/	/	-2	/	/
CCc1ccc(-c2nc(SCC(=O)NC3CCS(=O)(=O)C3)n[nH]2)cc1 (configuration not stated)	/	/	/	-2	/	/
COc1ccc(/C=C2/C(=O)ON=C2C)cc1Cl	/	-2	34	-4	/	-1
CCOc1ccccc1NC(=O)C1CCN(S(=O)(=O)c2ccc(OC)c(OC)c2)CC1	14	0	14	-1	3	19
Cn1cccc1CC(=O)N/N=C/C=C/c1ccco1	5	5	-11	4	5	80*
CCCCn1c(N)c(N(CCOC)C(=O)CSc2nnc(-c3ccc(F)cc3)n2N)c(=O)[nH]c1=O	/	/	/	-1	/	/
CSc1nc(NS(=O)(=O)c2ccc(F)cc2F)nn1C	/	-1	33	2	/	-5
SMILES	G6PDH CS	PfM18AAP inh	PHOSPHO1 inh	HDAC3 inhib	p97 ATPase inh	UBC9 SUMO inh
CCOc1ccc(-n2c(SCC(=O)Nc3ccc(CC)cc3)nc3n[nH]c(C)c3c2=N)cc1	10	0	-5	-2	-4	56*
Cc1nc(N2CCCCC2)c(C#N)c(C)c1[N+](=O)[O-]	0	-3	6	0	5	8
O=C(CSc1nc(Cc2ccccc2)nc2ccccc12)c1ccc2c(c1)OCCO2	-29	0	-18	6	0	-9
Cc1ccc(-c2c3c([nH]c(=S)c2C#N)CCCC3)o1	20	31*	84*	-12	0	30
Cc1cc(C)cc(NC(=O)COC(=O)COc2ccc(N(C)S(=O)(=O)c3cccs3)cc2)c1	/	/	/	-2	/	/
CCOc1cccc(N(C(=O)C2COc3ccccc3O2)C(C(=O)NC2CCCCC2)c2ccc(O)cc2)c1 (configuration not stated)	13	3	15	-1	4	20
Cc1ccccc1C(=O)Nc1ccc(N(C)C)c2ccccc12	/	5	25	-1	/	4
CSc1c(CN2CCN(C)CC2)c2ccccc2n1C	/	/	/	-2	/	/
CC/C(=C\C(=O)c1cccnc1)Nc1ccc(C)c(C)c1	9	0	96*	4	-4	1
COC(=O)c1c(N)n(-c2ccc(N3CCOCC3)cc2)c2nc3ccccc3nc12	1	/	1	/	/	52*
CCCCSc1nnc(-c2ccc(OC)cc2)n1C	9	-6	-1	-2	-1	34
C#CCn1cc(/C=C2\NC(=O)NC2=O)c2ccccc21	/	4	33	-6	/	0
COc1ccc(Cl)cc1-n1c(N)c(C(N)=O)sc1=S	-1	16	100*	-1	10	17
CCOC(=O)CSc1nnc(-c2ccccc2NC(=O)c2ccccc2)o1	1	-1	14	-7	5	-4
Cc1cc(C(=O)CSc2nnc(Nc3ccccc3F)s2)c(C)n1CC1CCCO1 (configuration not stated)	0	4	94*	/	4	8
COc1ccc(N=c2ssnc2Cl)cc1	-1	18	77*	?	-4	8
CN1CCN(C(=O)CCN2C(=O)/C(=C\c3ccc(Cl)cc3Cl)SC2=S)CC1	/	2	84*	-1	1	4
Cc1cc2c(cc3c(=O)n(CC(=O)NCCCN4CC(C)CC(C)C4)ncn32)s1 (configuration not stated)	/	6	69*	0	/	20
CCC(C(=O)NCCc1ccccc1OC)n1nc(C)c2c(C)n(-c3ccccc3)nc2c1=O (configuration not stated)	/	4	15	2	/	5
N=C1/C(=C\c2ccc(-c3cccc(C(=O)O)c3)o2)C(=O)N=C2SC=C(c3ccccc3)N12	/	9	80*	3	9	33
O=S(=O)(Nc1ncccn1)c1ccc(-n2cnnn2)cc1	2	1	30	9	6	22
N#CCSc1nc2ccc(N3CCCCC3)cc2c(=O)n1Cc1ccccc1	19	1	67*	4	6	11
O=C(CN1CCOCC1)N/N=C/c1ccccc1	1	7	60*	4	4	16
COCCCn1c(=O)c2ccccc2n(CC(=O)N2CCCc3ccccc32)c1=O	/	3	16	-3	/	6
CC(C)(C)OC(=O)C[C@@H]1C/C=C\C[C@@H](CC(=O)N[C@H](CO)Cc2ccccc2)C(=O)NC[C@H](c2ccccc2)OC1=O	/	/	/	4	/	/

Compound activity as filed in PubChem BioAssay.
